# Myeloid diff 2: compounds promoting myeloid differentiation. ER-HoxA9 myeloid progenitors, lysozyme-GFP differentiation, flow cytometry. calls only at 10 µM. actives 1% (n = 360,000);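 active means normalized GFP-positive differentiation at or above the plate's own cutoff, the solvent-only control mean plus 3 SD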;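 further: cells exposed to compound for four days before flow analysis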
# cardiac RTF act: cardiac RTF calcium sensitization; IANBD-labeled TnC RTF fluorescence at EC20 calcium; 0% EC20 calcium, 100% full calcium; AID 493008; P19429+P45379; activation, % at 7.2 µM; actives 0.24% (n = 340,000);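 active means activation above the mean over all tested compounds plus 3 SD, cut at about 30% in these data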;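 further: rise in fluorescence read as greater calcium sensitivity of cardiac thin filaments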
# RTF Ca sens inh: cardiac RTF calcium desensitization; P19429+P45379; IANBD-labeled cardiac RTF, Ca2+ fluorescence; inhibition, % at 7.15 µM; actives 0.12% (n = 340,000);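 active means inhibition above the mean inhibition of all tested compounds plus 3 SD, cut at about 17% in these data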;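 further: assay run at fixed EC70 calcium of 1.6 mM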
# CRFBP-R2 block: antagonists of CRF-binding protein/CRF-R2 receptor complex. HEK293 CRF-R2/CRF-BP, CRF-induced calcium fluorescence. inhibition, % at 11.8 µM. actives 0.59% (n = 350,000);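 active means inhibition of the ligand-induced calcium signal above about 50% at the single tested concentration, limit read from the data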
# CRFBP-R2 agonist: agonists of human CRF-binding protein/CRF-R2 receptor complex; HEK293 CRF-R2/CRF-BP, calcium dye fluorescence (FLIPR); percent of saturating CRF peptide response; actives 0.46% (n = 350,000); activation, % at 13.2 µM;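 active means activation of at least 50%, plus an integration ratio under a set limit after plate pattern correction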
# Myeloid diff CP1: promotes myeloid progenitor differentiation; actives 2% (n = 2,300); shares compounds with Myeloid diff 2; ER-HoxA9 myeloid progenitors, GFP/Mac1 double-positive flow; calls only;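 active means share of green or green-and-red cells above 9 and 9% in run 1 or 4 and 3% in run 2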
# GFP autofluor: flagged as fluorescent in myeloid differentiation counter-screen; fluorescence response, % (no concentration beside the values); shares compounds with Myeloid diff 2; actives 7.4% (n = 2,300); ER-HoxA9 myeloid progenitors, no estrogen, GFP autofluorescence flow cytometry; vehicle wells 0%, positive control 100%; AID 651707;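 active means over 5% cells positive for green fluorescent reporter, or over 2% positive for both it and APC stain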
# Hits are given with their value; n = inactive; u = inconclusive; x = no result shown; + = active, no number. Only some compounds are listed: those with a hit (about 2.2% of all), similar ones and a draw of the others.
SMILES,Myeloid diff 2,cardiac RTF act,RTF Ca sens inh,CRFBP-R2 block,CRFBP-R2 agonist,Myeloid diff CP1,GFP autofluor
CC(=O)c1ccc(OCCCC(=O)Nc2cc(S(=O)(=O)N3CCCCC3)ccc2C)cc1,n,n,n,n,n,x,x
COc1ccc(-n2c(N)c(C(=O)NCc3ccco3)c3nc4ccccc4nc32)c(OC)c1,+,n,n,n,n,n,n
O=C1CCC/C(=N/NC(=O)c2sc3ccccc3c2Cl)C1,n,36,n,n,53,n,n
C[C@H](O)[C@@H]1CN2CCc3c([nH]c4ccccc34)[C@@H]2C[C@@H]1N(C)C(=S)NCCc1ccccc1,+,x,x,x,x,n,n
O=C1CC(C(=O)N2CCCc3ccccc32)CN1c1ccc(F)cc1 (stereo not drawn),n,n,n,n,n,x,x
COc1ccc(-c2noc(CCC(=O)N3CCN(c4cccc(C(F)(F)F)c4)CC3)n2)cc1,+,n,n,n,n,n,n
O=C(c1cc(-c2ccccc2Cl)nc2ccccc12)N1CCN(c2ccccn2)CC1,n,n,n,n,n,n,n
CCN(C(=O)COc1cc(=O)n(CC)c2ccccc12)c1cccc(Cl)c1,n,n,n,n,n,x,x
CCN(C(=O)CN1CCc2ccccc21)c1c(N)n(Cc2ccccc2)c(=O)[nH]c1=O,n,n,n,n,n,n,n
COc1ccc(CN(C(=O)CN2C(=O)C(C)Oc3ccccc32)C2CCCC2)c(OC)c1 (stereo not drawn),n,n,n,n,n,x,x
CCOC(=O)Cc1csc(NC(=O)c2sc3nc4ccc(CC)cc4cc3c2N)n1,n,n,n,n,n,n,n
OC[C@@H]1CN(Cc2cccc3ccccc23)C[C@H](n2cnc3c(NCc4ccco4)ncnc32)O1,n,x,x,x,x,x,x
O=C(O)c1ccc2c3c(cccc13)C(=O)N(c1ccccc1)C2=O,n,n,n,n,n,x,x
COc1cc(C(=O)NCCC(=O)NCc2c(F)cc(F)cc2F)cc(OC)c1OC,n,n,n,n,n,n,n
Cc1ccccc1N=Nc1ccc(O)c2ncccc12,u,n,n,n,n,x,x
C=CCC[C@H](Cc1ccc(F)cc1)C(=O)OC[C@@H](NC(=O)[C@@H](CC=C)CC(=O)N[C@@H](CO)Cc1ccccc1)C(C)(C)C,n,n,n,n,n,x,x
CCOC(=O)c1ccc(NCn2c(=O)oc3ccccc32)cc1,n,n,n,n,62,n,44
O=C(Nc1sccc1C(=O)NCc1ccco1)c1cccnc1,n,n,n,n,n,n,n
COc1ccc(S(=O)(=O)Nc2ccc3c(c2)C(=O)N([C@H](C)CO)C[C@H](C)[C@@H](CN(C)C(=O)NC2CCCCC2)O3)cc1,n,n,n,n,n,x,x
CCc1ccc(-c2nc(SCC(=O)N3CCOCC3)n[nH]2)cc1,+,n,n,n,n,n,14
CCC(C)Nc1nc2c(C)cccn2c(=O)c1C=Nc1ccc(OC)cc1 (stereo not drawn),n,n,n,n,n,x,x
Cc1cc2c(cc1C)N(CC(=O)N1CCCC1)C(=O)CC(c1ccccc1)=N2,n,n,n,n,n,n,n
CC(C)NC(=O)C1(C)CN(S(C)(=O)=O)CC(=O)N1CCc1ccccc1 (stereo not drawn),n,x,x,x,x,x,x
CCN(CC)S(=O)(=O)c1ccc(OC)c(NC(=O)CC2CCCC2)c1,n,n,n,n,n,x,x
Cc1c(CC(=O)NCC(=O)NCC(=O)N[C@@H](Cc2ccccc2)C(=O)O)c(=O)oc2c(C)c(O)ccc12,n,x,x,x,x,x,x
SMILES,Myeloid diff 2,cardiac RTF act,RTF Ca sens inh,CRFBP-R2 block,CRFBP-R2 agonist,Myeloid diff CP1,GFP autofluor
CCCC(=O)Nc1cc(-c2nc3ncccc3o2)ccc1C,x,n,n,n,n,n,n
N#CCC(CNc1ncc(C(F)(F)F)cc1Cl)OC(=O)c1cccc([N+](=O)[O-])c1 (stereo not drawn),n,n,n,n,n,n,n
COc1ccc(C(C)=O)c(Oc2ccc(S(=O)(=O)N3CCOCC3)cn2)c1,n,n,n,n,n,x,x
Cc1ccccc1Nc1nc(N)nc(CSc2n[nH]c(N)n2)n1,+,n,n,n,n,n,n
COc1ccc(/C=N/Nc2c(Cl)cc(Cl)cc2Cl)cc1CN1CCOCC1,n,n,n,n,n,n,n
Cc1c(NC(=O)C(C)Sc2nc3ccccc3c(=O)n2CCO)c(=O)n(-c2ccccc2)n1C (stereo not drawn),n,n,n,n,n,n,n
COc1cccc(C2=CC(c3cc(OC)ccc3OC)n3nnnc3N2)c1 (stereo not drawn),n,n,n,n,n,x,x
Cc1cc(C(=O)OCc2nnc(-c3ccccc3)o2)c(C)n1-c1ccccc1,n,n,n,n,n,x,x
O=C(CCCOc1ccc(Br)cc1)Nc1nnc(C2CC2)s1,n,n,n,n,n,x,x
O=C1c2ccccc2C(=O)N1CCCON1C(=O)c2ccccc2C1=O,n,n,n,n,n,x,x
O=C(O)CCCCCN1C(=O)/C(=C\c2ccncc2)SC1=S,+,n,n,n,n,n,n
Cc1nn2c(COc3ccc(NC(=O)C(C)C)cc3)nnc2c2ccccc12,n,n,n,n,n,x,x
COc1ccccc1CNC(=O)CSc1ccsc1[N+](=O)[O-],n,n,n,n,n,n,n
C=CCOC(=O)C1=C[C@@H](c2coc3ccccc3c2=O)C[C@@H](OCCCCO)O1,n,n,n,n,n,n,n
CC(C)N(CC#CCC(O)(c1ccccc1)c1ccccc1)C(C)C,n,n,n,n,n,n,n
Cc1ccc(CCNC(=O)CCS(=O)(=O)c2ccc3nc(C)sc3c2)cc1,n,n,n,n,n,n,n
O=[N+]([O-])c1ccc(-c2ccc(/C=N/Nc3nc(N4CCCC4)nc(N4CCCC4)n3)o2)cc1,+,n,n,n,129,n,6.0
CC1=C(C(=O)c2ccccc2)C(c2cccc([N+](=O)[O-])c2)NC(=S)N1 (stereo not drawn),n,n,n,n,n,x,x
CCOc1ccc(C(=O)Nc2cccc(-c3nc4cccnc4o3)c2)cc1Cl,+,n,n,n,n,n,n
CCOC(=O)N1CCN(C(=O)CSCC(=O)Nc2nc(-c3ccc(C)cc3)cs2)CC1,n,n,n,n,n,n,n
O=[N+]([O-])c1ccccc1-c1ccc(C(=S)N2CCN(c3ccccc3)CC2)o1,+,n,n,n,n,n,n
CCN(CC)S(=O)(=O)c1cc(OCC(N)=O)c(C)cc1Cl,n,n,n,n,n,n,n
CC(C)CN(C(=O)COC(=O)C12CC3CC(CC(C3)C1)C2)c1c(N)n(Cc2ccccc2)c(=O)[nH]c1=O,+,n,n,n,n,n,9.5
CCOc1ccccc1Nc1nc(N)nc(CN2CCCCC2C)n1 (stereo not drawn),n,n,n,n,n,x,x
O=C(NCc1ccco1)c1ccc2c(=O)n(-c3ccccc3)c(=O)n(Cc3cccc(F)c3)c2c1,+,n,n,x,x,n,n
CCC1(c2ccc(F)cc2)NC(=O)N(CC(=O)N2CCc3ccccc32)C1=O (stereo not drawn),n,n,n,n,53,x,x
CCCCc1ccc(NC(=O)CSCc2cc(=O)[nH][nH]2)cc1,n,n,n,n,n,x,x

# Compound activity deposited in PubChem by several laboratories.
